# Among all 5,500 compounds or so, about 2,000 (36%) were called active. Not shown: some 18% with an inconclusive outcome. Some of the results follow. Unmarked numbers belong to inactive results. Cut-off read from the data, not from the text of the source: active = normalized growth mostly below about 0.91 (no sharp cut-off); inconclusive = no clear call, values can overlap the other calls; inactive = mostly above about 0.92.
# Assay: chemical genetic growth profiling, strain panel (AID 1159580);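 note: tested at 20 µM; growth read once vehicle control cultures reached saturation at 30 °C; 1 = growth at the plate median or of vehicle wells; lower values mean less growth of the strain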
# Settings: S. cerevisiae deletion strains, growth OD
compound,measurement,setting,value
CC1(C)C/C(=N/Nc2ccc(C(F)(F)F)cc2)c2cc(C(C)(C)C)c(O)c(O)c2O1,normalized growth,"locus YAR019C, strain CDC15, active compounds read low",0.989
same,normalized growth,"locus YBL105C, strain PKC1, active compounds read low",0.978
same,normalized growth,"locus YBR135W, strain CKS1, active compounds read low",0.977
same,normalized growth,"locus YBR136W, strain MEC1, active compounds read low",0.978
same,normalized growth,"locus YBR160W, strain CDC28, active compounds read low",0.976
same,normalized growth,"locus YDL017W, strain CDC7, active compounds read low",0.976
same,normalized growth,"locus YDL028C, strain MPS1, active compounds read low",0.96
same,normalized growth,"locus YDL108W, strain KIN28, active compounds read low",0.976
same,normalized growth,"locus YDL132W, strain cdc53, active compounds read low",0.977
same,normalized growth,"locus YDL214C, strain PRR2, active compounds read low",0.481 (active)
same,normalized growth,"locus YDR052C, strain DBF4, active compounds read low",0.975
same,normalized growth,"locus YDR054C, strain cdc34, active compounds read low",0.968
same,normalized growth,"locus YDR226W, strain ADK1, active compounds read low",0.988
same,normalized growth,"locus YDR477W, strain SNF1, active compounds read low",0.6 (active)
same,normalized growth,"locus YER123W, strain YCK3, active compounds read low",0.375 (active)
same,normalized growth,"locus YER133W, strain GLC7, active compounds read low",0.896
same,normalized growth,"locus YFL009W, strain cdc4, active compounds read low",0.979
same,normalized growth,"locus YFL029C, strain CAK1, active compounds read low",0.978
same,normalized growth,"locus YFR003C, strain YPI1, active compounds read low",0.981
same,normalized growth,"locus YFR019W, strain FAB1, active compounds read low",0.436 (active)
same,normalized growth,"locus YFR028C, strain CDC14, active compounds read low",0.98
same,normalized growth,"locus YGR040W, strain KSS1, active compounds read low",0.635 (active)
same,normalized growth,"locus YGR052W, strain FMP48, active compounds read low",0.347 (active)
same,normalized growth,"locus YGR092W, strain DBF2, active compounds read low",0.214 (active)
same,normalized growth,"locus YHR030C, strain SLT2, active compounds read low",0.246 (active)
same,normalized growth,"locus YHR079C, strain IRE1, active compounds read low",0.29 (active)
same,normalized growth,"locus YHR082C, strain KSP1, active compounds read low",0.314 (active)
same,normalized growth,"locus YHR205W, strain SCH9, active compounds read low",0.0779 (active)
same,normalized growth,"locus YIL147C, strain SLN1, active compounds read low",0.975
same,normalized growth,"locus YJL095W, strain BCK1, active compounds read low",0.283 (active)
same,normalized growth,"locus YJL128C, strain PBS2, active compounds read low",0.129 (active)
same,normalized growth,"locus YJL157C, strain FAR1, active compounds read low",0.896
same,normalized growth,"locus YJR016C, strain ILV3, active compounds read low",0.991
same,normalized growth,"locus YJR066W, strain TOR1 (second series), active compounds read low",0.355 (active)
same,normalized growth,"locus YJR066W, strain TOR1, active compounds read low",0.36 (active)
same,normalized growth,"locus YKL048C, strain ELM1, active compounds read low",0.275 (active)
same,normalized growth,"locus YKL067W, strain YNK1, active compounds read low",0.532 (active)
same,normalized growth,"locus YKL101W, strain HSL1, active compounds read low",0.204 (active)
same,normalized growth,"locus YKL193C, strain SDS22, active compounds read low",0.973
same,normalized growth,"locus YKL203C, strain TOR2, active compounds read low",0.731
same,normalized growth,"locus YLR113W, strain HOG1, active compounds read low",0.199 (active)
same,normalized growth,"locus YLR133W, strain CKI1, active compounds read low",0.419 (active)
same,normalized growth,"locus YLR403W, strain SFP1, active compounds read low",0.865
same,normalized growth,"locus YML070W, strain DAK1, active compounds read low",0.426 (active)
same,normalized growth,"locus YMR001C, strain CDC5, active compounds read low",0.98
same,normalized growth,"locus YMR205C, strain PFK2 (second series), active compounds read low",0.364 (active)
same,normalized growth,"locus YMR277W, strain FCP1, active compounds read low",0.977
same,normalized growth,"locus YNL006W, strain LST8, active compounds read low",0.975
same,normalized growth,"locus YNL020C, strain ARK1, active compounds read low",0.375 (active)
same,normalized growth,"locus YNL161W, strain CBK1, active compounds read low",0.976
same,normalized growth,"locus YNL183C, strain NPR1, active compounds read low",0.302 (active)
same,normalized growth,"locus YNL207W, strain RIO2, active compounds read low",0.976
same,normalized growth,"locus YNL222W, strain SSU72, active compounds read low",0.995
same,normalized growth,"locus YNL307C, strain MCK1 (second series), active compounds read low",0.116 (active)
same,normalized growth,"locus YOL078W, strain AVO1, active compounds read low",0.975
same,normalized growth,"locus YOL136C, strain PFK27, active compounds read low",0.427 (active)
same,normalized growth,"locus YOR061W, strain CKA2, active compounds read low",0.243 (active)
same,normalized growth,"locus YOR119C, strain RIO1, active compounds read low",0.534 (active)
same,normalized growth,"locus YOR231W, strain MKK1, active compounds read low",0.277 (active)
same,normalized growth,"locus YOR329C, strain SCD5, active compounds read low",0.983
same,normalized growth,"locus YPL031C, strain PHO85, active compounds read low",0.576 (active)
same,normalized growth,"locus YPL153C, strain RAD53, active compounds read low",0.436 (active)
same,normalized growth,"locus YPL204W, strain HRR25, active compounds read low",0.535 (active)
same,normalized growth,"locus YPL209C, strain IPL1, active compounds read low",0.983
same,normalized growth,"locus YPL256C, strain CLN2, active compounds read low",0.243 (active)
same,normalized growth,"locus YPR025C, strain CCL1, active compounds read low",0.981
same,normalized growth,"locus YPR106W, strain ISR1, active compounds read low",0.421 (active)
same,normalized growth,"locus YPR111W, strain DBF20, active compounds read low",0.319 (active)
same,normalized growth,"strain NNK1, active compounds read low",0.434 (active)
same,normalized growth,"strain TSCII, active compounds read low",0.986

# Source: PubChem BioAssay AID1159580 (chemical genetic matrix, 2015)
